Test results taken from the supplement of paper PMC10849652.
The full data set covers some 7,900 targets. This sample favours those with a hit. About 0.6% of all pairs of compound and target were hits.

Tests used:
Assay in all cases: log2 fold change, soluble protein after heating vs DMSO (PISA); higher = thermal stabilisation; K562 cells, 10 uM, 30 min; active = over 0.2 and 3.5 SD of the protein, either way, in both replicates (recomputed)
bafetinib = compound: Cc1ccc(NC(=O)c2ccc(CN3CC[C@H](N(C)C)C3)c(C(F)(F)F)c2)cc1Nc1nccc(-c2cncnc2)n1 [bafetinib]
Summary of the method: (§1)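 For each measurement, 10 μM compound was applied for 30 min to K562 cells at 2×10^6 cells/mL. Aliquots were heated for 3 min across 48°C-58°C, pooled, and extracted in PBS with 0.5% NP-40 at 4°C; the supernatant after 21,000xg for 90 min was soluble protein. This was quantified by TMTpro 16plex LC-MS/MS with channel sums equalised, and thermal stability was reported relative to control samples from duplicates, on a log2 fold-change scale.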

[1] = compound: Cc1cccc(CC(=O)N2CCc3c2ccc(-c2cn(C)c4ncnc(N)c24)c3F)n1
Summary of the method: as §1

nilotinib = compound: Cc1cn(-c2cc(NC(=O)c3ccc(C)c(Nc4nccc(-c5cccnc5)n4)c3)cc(C(F)(F)F)c2)cn1 [nilotinib]
Summary of the method: as §1

[2] = compound: Cc1nc(Nc2n[nH]c3c2CN(C(=O)N[C@H](CN(C)C)c2ccccc2)C3(C)C)c2sccc2n1
Summary of the method: as §1

dasatinib = compound: Cc1nc(Nc2ncc(C(=O)Nc3c(C)cccc3Cl)s2)cc(N2CCN(CCO)CC2)n1 [dasatinib]
Summary of the method: as §1

[3] = compound: Cc1ncc(-c2ccnc(Nc3ccc(S(C)(=O)=O)cc3)n2)n1C(C)C
Summary of the method: as §1

[4] = compound: Cn1cc(-c2ccc3c(c2)CCN3C(=O)Cc2cccc(C(F)(F)F)c2)c2c(N)ncnc21
Summary of the method: as §1

[5] = compound: Cn1cc(-c2ccc3nnc(C(F)(F)c4ccc5ncccc5c4)n3n2)cn1
Summary of the method: as §1

tipifarnib = compound: Cn1cncc1[C@@](N)(c1ccc(Cl)cc1)c1ccc2c(c1)c(-c1cccc(Cl)c1)cc(=O)n2C [tipifarnib]
Summary of the method: as §1

mubritinib = compound: FC(F)(F)c1ccc(/C=C/c2nc(COc3ccc(CCCCn4ccnn4)cc3)co2)cc1 [mubritinib]
Summary of the method: as §1

[6] = compound: NC(=O)Nc1cc(-c2cccc(F)c2)sc1C(=O)N[C@H]1CCCNC1
Summary of the method: as §1

[7] = compound: NC(=O)c1cnc(N[C@@H]2CCCC[C@@H]2N)nc1Nc1cccc(-n2nccn2)c1
Summary of the method: as §1

[8] = compound: NC1(c2ccc(-c3nc4ccn5c(=O)[nH]nc5c4cc3-c3ccccc3)cc2)CCC1
Summary of the method: as §1

[9] = compound: NCC(=O)Nc1ccc(-n2nc(C(F)(F)F)cc2-c2ccc3c(ccc4ccccc43)c2)cc1
Summary of the method: as §1

entinostat = compound: Nc1ccccc1NC(=O)c1ccc(CNC(=O)OCc2cccnc2)cc1 [entinostat]
Summary of the method: as §1

vorinostat = compound: O=C(CCCCCCC(=O)Nc1ccccc1)NO [vorinostat]
Summary of the method: as §1

citarinostat = compound: O=C(CCCCCCNC(=O)c1cnc(N(c2ccccc2)c2ccccc2Cl)nc1)NO [citarinostat]
Summary of the method: as §1

silmitasertib = compound: O=C(O)c1ccc2c(c1)nc(Nc1cccc(Cl)c1)c1ccncc12 [silmitasertib]
Summary of the method: as §1

[10] = compound: O=C1NC(=O)C(c2cnc3ccccn23)=C1c1cn2c3c(cc(F)cc13)CN(C(=O)N1CCCCC1)CC2
Summary of the method: as §1

[11] = compound: c1cc(OCCN2CCCCC2)cc(-c2n[nH]c3ccc(-c4nnc[nH]4)cc23)c1
Summary of the method: as §1

Measured: log2 fold change

OPA1 isoform 2 (UniProt O60313)
Sequence of UniProt O60313 (O60313 whole entry, looked up): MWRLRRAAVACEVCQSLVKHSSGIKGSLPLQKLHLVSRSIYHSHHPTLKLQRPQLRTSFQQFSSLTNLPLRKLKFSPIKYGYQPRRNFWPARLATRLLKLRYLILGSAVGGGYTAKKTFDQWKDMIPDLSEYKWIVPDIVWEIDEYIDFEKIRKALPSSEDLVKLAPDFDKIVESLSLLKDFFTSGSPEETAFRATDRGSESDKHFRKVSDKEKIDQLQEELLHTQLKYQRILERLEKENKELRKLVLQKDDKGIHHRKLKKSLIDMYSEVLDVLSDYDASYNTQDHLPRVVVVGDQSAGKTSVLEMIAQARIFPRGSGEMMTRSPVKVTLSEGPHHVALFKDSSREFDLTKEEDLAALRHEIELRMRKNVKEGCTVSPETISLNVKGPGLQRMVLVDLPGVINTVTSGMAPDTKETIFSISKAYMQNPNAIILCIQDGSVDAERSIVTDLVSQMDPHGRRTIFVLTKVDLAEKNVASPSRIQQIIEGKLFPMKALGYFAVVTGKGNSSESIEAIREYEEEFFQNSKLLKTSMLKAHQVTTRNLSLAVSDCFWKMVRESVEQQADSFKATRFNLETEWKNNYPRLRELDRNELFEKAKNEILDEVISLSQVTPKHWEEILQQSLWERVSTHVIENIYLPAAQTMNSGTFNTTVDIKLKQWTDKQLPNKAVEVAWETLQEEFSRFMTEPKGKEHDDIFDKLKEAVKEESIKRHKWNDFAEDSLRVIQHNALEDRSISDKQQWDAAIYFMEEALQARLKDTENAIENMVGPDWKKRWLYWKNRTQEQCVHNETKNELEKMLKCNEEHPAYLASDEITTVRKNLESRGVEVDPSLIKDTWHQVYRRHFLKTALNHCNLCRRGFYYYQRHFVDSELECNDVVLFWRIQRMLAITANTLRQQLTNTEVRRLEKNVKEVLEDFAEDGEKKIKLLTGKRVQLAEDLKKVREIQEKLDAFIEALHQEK
inactive: bafetinib -0.022 | [1] 0.069 | nilotinib -0.039 | [2] -0.025 | dasatinib -0.169 | [3] -0.004 | [4] 0.054 | [5] -0.031 | tipifarnib -0.12 | mubritinib 0.062 | [6] -0.046 | [7] -0.054 | [8] -0.165 | [9] -0.072 | entinostat 0.024 | vorinostat 0.033 | citarinostat 0.05 | silmitasertib -0.027 | [10] -0.033 | [11] -0.048

MRPL47 (UniProt Q9HD33)
inactive: bafetinib 0.264 | [1] -0.263 | nilotinib -0.124 | [2] 0.118 | dasatinib 0.016 | [3] 0.073 | [4] -0.174 | [5] -0.085 | tipifarnib 0.103 | mubritinib -0.029 | [6] 0.024 | [7] 0.058 | [8] 0.039 | [9] 0.057 | entinostat 0.028 | vorinostat -0.195 | citarinostat -0.087 | silmitasertib -0.021 | [10] -0.011 | [11] 0.336

NEMP1 (UniProt O14524)
Sequence of UniProt O14524 (O14524 whole entry, looked up): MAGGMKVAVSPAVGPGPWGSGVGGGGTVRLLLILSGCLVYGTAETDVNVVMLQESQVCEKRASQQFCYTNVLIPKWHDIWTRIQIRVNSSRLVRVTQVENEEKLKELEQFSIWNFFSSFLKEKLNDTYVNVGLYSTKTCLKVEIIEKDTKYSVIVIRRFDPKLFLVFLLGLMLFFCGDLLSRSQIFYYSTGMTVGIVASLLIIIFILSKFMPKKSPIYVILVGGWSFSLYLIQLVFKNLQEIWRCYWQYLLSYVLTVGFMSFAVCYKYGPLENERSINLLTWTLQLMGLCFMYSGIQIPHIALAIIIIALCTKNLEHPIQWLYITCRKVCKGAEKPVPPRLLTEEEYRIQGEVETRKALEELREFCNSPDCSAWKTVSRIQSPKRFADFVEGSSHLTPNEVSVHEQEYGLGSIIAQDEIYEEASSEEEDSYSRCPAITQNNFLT
inactive: bafetinib -0.147 | [1] 0.065 | nilotinib -0.186 | [2] 0.004 | dasatinib -0.009 | [3] 0.003 | [4] -0.007 | [5] -0.025 | tipifarnib 0 | mubritinib 0.036 | [6] -0.007 | [7] -0.204 | [8] -0.078 | [9] -0.181 | entinostat 0.028 | vorinostat 0.078 | citarinostat 0.026 | silmitasertib -0.019 | [10] -0.029 | [11] -0.113

NASP (UniProt P49321)
inactive: bafetinib -0.036 | [1] 0.011 | nilotinib -0.013 | [2] -0.032 | dasatinib -0.027 | [3] 0 | [4] -0.02 | [5] 0.009 | tipifarnib -0.026 | mubritinib 0.026 | [6] -0.009 | [7] -0.081 | [8] -0.06 | [9] -0.054 | entinostat 0.035 | vorinostat 0.028 | citarinostat 0.035 | silmitasertib 0.063 | [10] -0.034 | [11] -0.02

MRPS35 (UniProt P82673)
inactive: bafetinib 0.038 | [1] 0.115 | nilotinib -0.134 | [2] 0.088 | dasatinib -0.004 | [3] -0.071 | [4] -0.039 | [5] 0.017 | tipifarnib 0.024 | mubritinib 0.091 | [6] 0.035 | [7] -0.07 | [8] -0.082 | [9] 0.012 | entinostat -0.027 | vorinostat 0.088 | citarinostat -0.011 | silmitasertib -0.119 | [10] -0.033 | [11] -0.03

NA, A0A096LPI6
inactive: bafetinib -0.076 | [1] -0.043 | nilotinib 0 | [2] -0.007 | dasatinib -0.005 | [3] -0.04 | [4] -0.003 | [5] -0.028 | tipifarnib -0.038 | mubritinib 0.024 | [6] 0.03 | [7] 0.04 | [8] -0.012 | [9] 0.016 | entinostat -0.006 | vorinostat -0.02 | citarinostat 0.022 | silmitasertib 0.024 | [10] -0.043 | [11] -0.015

MOV10 (UniProt Q9HCE1)
inactive: bafetinib 0.068 | [1] 0 | nilotinib 0.035 | [2] 0.041 | dasatinib 0.111 | [3] 0.068 | [4] -0.055 | [5] -0.101 | tipifarnib 0.091 | mubritinib -0.014 | [6] 0.007 | [7] 0.031 | [8] 0.178 | [9] 0.018 | entinostat 0.016 | vorinostat -0.02 | citarinostat -0.054 | silmitasertib 0.133 | [10] 0.187 | [11] -0.164

NEDD4L (UniProt Q96PU5)
inactive: bafetinib -0.037 | [1] -0.062 | nilotinib 0.015 | [2] -0.134 | dasatinib -0.103 | [3] 0.031 | [4] -0.097 | [5] -0.078 | tipifarnib -0.022 | mubritinib 0.01 | [6] -0.045 | [7] -0.062 | [8] -0.06 | [9] -0.074 | entinostat 0.075 | vorinostat 0.062 | citarinostat -0.001 | silmitasertib 0.114 | [10] -0.006 | [11] -0.034

NELFA (UniProt Q9H3P2)
Sequence of UniProt Q9H3P2 (Q9H3P2 whole entry, looked up): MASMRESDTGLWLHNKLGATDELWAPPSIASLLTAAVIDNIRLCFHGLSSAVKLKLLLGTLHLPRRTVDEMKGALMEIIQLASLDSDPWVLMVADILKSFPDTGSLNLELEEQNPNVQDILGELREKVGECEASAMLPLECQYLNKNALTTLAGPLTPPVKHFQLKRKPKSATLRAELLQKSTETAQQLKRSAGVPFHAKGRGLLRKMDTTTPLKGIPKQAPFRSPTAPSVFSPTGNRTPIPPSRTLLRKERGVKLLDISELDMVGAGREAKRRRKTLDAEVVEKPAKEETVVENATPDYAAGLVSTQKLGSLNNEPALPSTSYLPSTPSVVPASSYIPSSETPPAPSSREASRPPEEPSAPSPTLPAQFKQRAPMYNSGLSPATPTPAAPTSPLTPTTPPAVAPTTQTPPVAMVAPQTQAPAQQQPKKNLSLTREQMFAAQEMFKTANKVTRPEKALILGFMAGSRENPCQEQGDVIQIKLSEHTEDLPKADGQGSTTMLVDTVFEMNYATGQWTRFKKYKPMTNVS
inactive: bafetinib -0.145 | [1] 0.027 | nilotinib 0.032 | [2] -0.311 | dasatinib -0.112 | [3] -0.152 | [4] 0.015 | [5] 0.018 | tipifarnib -0.141 | mubritinib -0.034 | [6] 0.038 | [7] -0.016 | [8] 0.142 | [9] -0.245 | entinostat 0.002 | vorinostat 0.061 | citarinostat -0.169 | silmitasertib 0.065 | [10] -0.183 | [11] 0.002

NFYC (UniProt Q13952)
Sequence of UniProt Q13952 (Q13952 whole entry, looked up): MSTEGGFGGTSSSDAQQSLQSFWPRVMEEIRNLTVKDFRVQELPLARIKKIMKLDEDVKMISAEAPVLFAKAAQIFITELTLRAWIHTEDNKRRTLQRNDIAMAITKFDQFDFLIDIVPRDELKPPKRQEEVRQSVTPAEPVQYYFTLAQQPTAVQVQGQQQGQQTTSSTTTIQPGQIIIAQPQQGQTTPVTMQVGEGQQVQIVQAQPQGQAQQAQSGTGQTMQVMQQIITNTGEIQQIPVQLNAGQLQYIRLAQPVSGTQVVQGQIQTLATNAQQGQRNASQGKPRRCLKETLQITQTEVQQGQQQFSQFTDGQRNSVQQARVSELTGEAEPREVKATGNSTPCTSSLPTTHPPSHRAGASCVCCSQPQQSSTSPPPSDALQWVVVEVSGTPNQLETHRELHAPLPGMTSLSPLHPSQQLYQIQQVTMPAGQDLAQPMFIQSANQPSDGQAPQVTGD
inactive: bafetinib -0.017 | [1] -0.041 | nilotinib -0.024 | [2] -0.021 | dasatinib 0.032 | [3] -0.008 | [4] 0.014 | [5] 0.048 | tipifarnib 0.038 | mubritinib 0.066 | [6] 0.008 | [7] -0.079 | [8] -0.054 | [9] -0.027 | entinostat -0.034 | vorinostat -0.057 | citarinostat -0.002 | silmitasertib 0.024 | [10] -0.058 | [11] -0.044

MORC3 (UniProt Q14149)
Sequence of UniProt Q14149 (Q14149 whole entry, looked up): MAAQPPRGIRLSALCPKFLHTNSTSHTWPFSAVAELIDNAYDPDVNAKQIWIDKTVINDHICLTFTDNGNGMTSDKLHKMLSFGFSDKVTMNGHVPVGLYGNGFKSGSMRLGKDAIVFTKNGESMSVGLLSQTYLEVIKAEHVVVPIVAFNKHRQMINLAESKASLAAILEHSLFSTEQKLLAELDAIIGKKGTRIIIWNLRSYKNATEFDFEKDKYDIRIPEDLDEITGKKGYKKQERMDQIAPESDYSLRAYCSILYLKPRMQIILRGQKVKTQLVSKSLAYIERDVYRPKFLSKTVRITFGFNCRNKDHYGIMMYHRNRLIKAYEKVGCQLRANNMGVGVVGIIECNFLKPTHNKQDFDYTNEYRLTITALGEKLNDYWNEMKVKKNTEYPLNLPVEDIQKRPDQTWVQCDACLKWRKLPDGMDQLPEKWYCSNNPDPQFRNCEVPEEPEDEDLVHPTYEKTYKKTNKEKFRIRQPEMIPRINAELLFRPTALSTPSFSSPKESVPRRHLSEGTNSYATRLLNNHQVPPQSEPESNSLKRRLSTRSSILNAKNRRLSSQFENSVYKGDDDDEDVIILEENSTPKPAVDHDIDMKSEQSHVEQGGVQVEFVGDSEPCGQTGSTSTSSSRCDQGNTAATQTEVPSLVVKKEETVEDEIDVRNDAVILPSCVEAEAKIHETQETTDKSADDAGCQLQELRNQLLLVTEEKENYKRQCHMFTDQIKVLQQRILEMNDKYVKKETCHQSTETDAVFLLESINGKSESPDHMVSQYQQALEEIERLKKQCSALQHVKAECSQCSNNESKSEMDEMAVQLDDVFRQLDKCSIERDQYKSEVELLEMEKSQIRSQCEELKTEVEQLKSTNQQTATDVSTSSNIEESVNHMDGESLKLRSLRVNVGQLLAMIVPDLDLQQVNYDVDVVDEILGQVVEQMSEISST
inactive: bafetinib -0.014 | [1] 0.009 | nilotinib -0.173 | [2] 0.09 | dasatinib -0.154 | [3] 0.105 | [4] 0.011 | [5] -0.026 | tipifarnib 0.006 | mubritinib -0.212 | [6] 0.024 | [7] -0.047 | [8] -0.241 | [9] -0.22 | entinostat -0.021 | vorinostat -0.159 | citarinostat -0.118 | silmitasertib 0.201 | [10] -0.066 | [11] 0.089

NME1 isoform 2 (UniProt P15531)
Sequence of UniProt P15531 (P15531 whole entry, looked up): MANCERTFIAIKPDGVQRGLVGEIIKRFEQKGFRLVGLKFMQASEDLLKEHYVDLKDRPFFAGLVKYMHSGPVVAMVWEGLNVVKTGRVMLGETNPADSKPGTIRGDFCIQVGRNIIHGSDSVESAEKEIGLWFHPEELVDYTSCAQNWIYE
inactive: bafetinib 0.011 | [1] -0.175 | nilotinib -0.115 | [2] 0.182 | dasatinib -0.286 | [3] -0.003 | [4] 0.088 | [5] -0.013 | tipifarnib 0.06 | mubritinib -0.103 | [6] 0.012 | [7] -0.017 | [8] -0.003 | [9] -0.003 | entinostat -0.064 | vorinostat 0.103 | citarinostat -0.089 | silmitasertib -0.138 | [10] -0.089 | [11] -0.253

MPP1 (UniProt Q00013)
inactive: bafetinib 0.043 | [1] 0.035 | nilotinib 0.073 | [2] -0.179 | dasatinib -0.086 | [3] -0.019 | [4] 0.047 | [5] -0.023 | tipifarnib -0.04 | mubritinib 0.034 | [6] -0.083 | [7] -0.015 | [8] -0.159 | [9] -0.067 | entinostat 0.047 | vorinostat 0.093 | citarinostat 0.036 | silmitasertib 0.022 | [10] 0.027 | [11] -0.059

OSBPL8 (UniProt Q9BZF1)
Sequence of UniProt Q9BZF1 (Q9BZF1 whole entry, looked up): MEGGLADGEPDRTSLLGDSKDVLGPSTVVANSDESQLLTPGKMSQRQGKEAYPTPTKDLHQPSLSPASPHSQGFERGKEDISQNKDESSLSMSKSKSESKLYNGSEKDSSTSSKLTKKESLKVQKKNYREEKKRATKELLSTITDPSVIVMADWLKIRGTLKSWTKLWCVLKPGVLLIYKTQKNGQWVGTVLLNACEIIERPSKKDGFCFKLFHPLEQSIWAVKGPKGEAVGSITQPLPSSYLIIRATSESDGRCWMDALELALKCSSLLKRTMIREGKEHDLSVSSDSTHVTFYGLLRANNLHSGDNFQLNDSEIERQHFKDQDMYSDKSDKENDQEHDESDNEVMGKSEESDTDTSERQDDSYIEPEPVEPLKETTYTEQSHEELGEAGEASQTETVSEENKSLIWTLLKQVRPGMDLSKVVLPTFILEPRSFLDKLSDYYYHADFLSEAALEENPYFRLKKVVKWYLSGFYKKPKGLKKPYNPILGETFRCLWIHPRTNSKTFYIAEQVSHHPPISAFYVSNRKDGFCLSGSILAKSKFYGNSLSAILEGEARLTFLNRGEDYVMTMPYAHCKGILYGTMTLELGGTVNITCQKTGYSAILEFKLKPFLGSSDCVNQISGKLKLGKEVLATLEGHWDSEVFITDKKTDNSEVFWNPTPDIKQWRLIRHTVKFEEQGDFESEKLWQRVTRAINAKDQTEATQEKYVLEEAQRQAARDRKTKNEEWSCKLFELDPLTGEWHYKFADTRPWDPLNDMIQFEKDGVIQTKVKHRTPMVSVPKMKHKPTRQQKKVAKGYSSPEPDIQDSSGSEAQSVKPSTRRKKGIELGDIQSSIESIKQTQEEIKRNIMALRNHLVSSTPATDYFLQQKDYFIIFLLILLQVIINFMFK
inactive: bafetinib 0.182 | [1] 0.049 | nilotinib 0.295 | [2] -0.086 | dasatinib 0.066 | [3] -0.047 | [4] -0.225 | [5] -0.093 | tipifarnib -0.117 | mubritinib 0.108 | [6] -0.06 | [7] -0.03 | [8] 0.063 | [9] 0.042 | entinostat 0.012 | vorinostat 0.049 | citarinostat 0.005 | silmitasertib 0 | [10] 0.079 | [11] -0.129

NIPSNAP2 (UniProt O75323)
Sequence of UniProt O75323 (O75323 whole entry, looked up): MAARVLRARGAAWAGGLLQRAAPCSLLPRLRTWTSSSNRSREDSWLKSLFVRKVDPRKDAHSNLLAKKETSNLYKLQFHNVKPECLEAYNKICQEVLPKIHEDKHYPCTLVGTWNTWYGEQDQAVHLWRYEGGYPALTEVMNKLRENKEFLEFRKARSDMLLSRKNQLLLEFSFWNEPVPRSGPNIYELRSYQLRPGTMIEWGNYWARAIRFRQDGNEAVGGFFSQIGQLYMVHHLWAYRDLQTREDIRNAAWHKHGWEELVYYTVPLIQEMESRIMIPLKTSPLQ
inactive: bafetinib 0.02 | [1] -0.012 | nilotinib 0.082 | [2] -0.003 | dasatinib 0.05 | [3] -0.033 | [4] 0.185 | [5] 0.025 | tipifarnib -0.058 | mubritinib 0.041 | [6] -0.084 | [7] -0.047 | [8] -0.004 | [9] -0.033 | entinostat 0.027 | vorinostat -0.016 | citarinostat -0.021 | silmitasertib -0.039 | [10] -0.179 | [11] 0.023

MYL12B (UniProt O14950)
Sequence of UniProt O14950 (O14950 whole entry, looked up): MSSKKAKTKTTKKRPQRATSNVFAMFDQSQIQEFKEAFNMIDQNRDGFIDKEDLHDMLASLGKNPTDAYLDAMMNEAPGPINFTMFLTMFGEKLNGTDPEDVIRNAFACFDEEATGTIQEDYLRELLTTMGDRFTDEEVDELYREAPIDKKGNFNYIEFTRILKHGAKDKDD
inactive: bafetinib -0.049 | [1] 0.042 | nilotinib 0.031 | [2] 0.001 | dasatinib 0.001 | [3] -0.002 | [4] 0.117 | [5] -0.046 | tipifarnib -0.038 | mubritinib 0.064 | [6] 0.09 | [7] 0.084 | [8] -0.013 | [9] 0.055 | entinostat 0.029 | vorinostat -0.004 | citarinostat 0.045 | silmitasertib -0.037 | [10] -0.042 | [11] 0.026
